GC-B act: GC-B (human) receptor activation. P20594. HEK293-GC-B cells, CNP EC30, cGMP TR-FRET; 0% at EC30 CNP, 100% saturating CNP. activation, % at 10 µM. 0.11% of 370,000 active. AID 1920062;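 active means activation at 10 µM reaching about 35% in either raw or pattern-adjusted values, limit read from the data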
GC-A act: GC-A (human) enzyme activation | P16066 | HEK293 GC-A cells, cGMP TR-FRET, EC30 ANP; 0% at EC30 ANP, 100% saturating ANP | activation, % at 10 µM | 0.14% of 370,000 active | AID 1671463; in the data active means activation above about 40%
NR1D1 modulator: Rev-erb alpha (human) modulation; P20393; activity, % at 10 µM; Rev-erbα–FITC-DNA binding, fluorescence polarization, 90 min; 0.79% of 370,000 active;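 active means activity above about 14%, limit read from the data; passing the limit was not always enough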;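 further: 0% = DMSO wells with 35 nM protein and 100% = DMSO wells with 750 nM protein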
V-ATPase pHluor: regulators of yeast V-ATPase proton transport; 0.37% of 350,000 active; S. cerevisiae, pHLuorin cytosolic pH fluorescence; response, % at 10 µM; in the data active means response mostly above about 7.3%, no sharp cut-off; inactive means mostly below about 5.4%; further: actives read high
PG9 Ab binder: PG9 antibody binding by small molecule; inhibition, % at 6.7 µM; AID 624416; TR-FRET gp120-PG9 antibody binding; 0.43% of 360,000 active; in the data active means inhibition above about 8.5%
NR1D1 mod conf: Rev-erb alpha (human) modulation, hit confirmation; shares compounds with NR1D1 modulator; Rev-erb alpha FITC-DNA binding, fluorescence polarization, 90 min; activation, % at 25 µM; 61% of 3,000 active; AID 1259319;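 active means activation at or above a set limit, or at least 3 SD above the negative control mean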;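 further: 0% = 35 nM protein with DMSO and 100% = 750 nM protein high control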
RORg DNA counter: affects RORgamma DNA binding in a Rev-erb alpha counter-screen | IC50, µM | purified RORgamma protein-FITC-DNA binding, fluorescence polarization | 8% of 910 active | shares compounds with NR1D1 modulator | AID 1259320;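 active means Compounds whose fitted half-maximal concentration for disrupting protein-DNA binding is below 10 micromolar; the record names Rev-erb in its text, so the target is in doubt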
* marks the source's active call; other numbers are inactive results. This is a sample that favours compounds with a hit; in the whole collection about 1.6% have one here.

Results for O=C(c1cccs1)C1CCN(c2ncnc3sccc23)CC1 ?
GC-B act: -7.4; GC-A act: -6.6; NR1D1 modulator: -3.0

Results for O=C1CCCN1CCCNc1nc2c(S(=O)(=O)c3ccc(Br)cc3)nnn2c2ccccc12 ?
GC-B act: 3.1; GC-A act: 10.8; NR1D1 modulator: 30.6*; V-ATPase pHluor: 2.6; PG9 Ab binder: 1.5; NR1D1 mod conf: 5.9

Results for CC1=C(C(=O)OC2CCCCC2)C(c2ccccc2Br)NC(=O)N1 (stereo unspecified) ?
GC-B act: -1.2; GC-A act: -12.7; NR1D1 modulator: 15.1*; V-ATPase pHluor: 2.6; PG9 Ab binder: 0.0; NR1D1 mod conf: 15.2

Results for Cc1ccc(C(=O)Nc2nnc(-c3ccc(C(C)(C)C)cc3)s2)cc1 ?
GC-B act: 4.7; GC-A act: 13.3; NR1D1 modulator: 26.2*; V-ATPase pHluor: 0.6; PG9 Ab binder: -1.1; NR1D1 mod conf: 3.4

How did O=C(CSc1nnc(Cc2ccccc2)o1)c1ccc(F)cc1 do in these assays?
GC-B act: 6.3; GC-A act: -0.8; NR1D1 modulator: 2.0; V-ATPase pHluor: -1.7; PG9 Ab binder: -1.2

What do the screens show for `O=C(Nc1nccs1)c1c(O)c2cccc3c2n(c1=O)CCC3`?
GC-B act: -12.5; GC-A act: 4.1; NR1D1 modulator: 36.5*; PG9 Ab binder: 1.4; NR1D1 mod conf: 29.7*

How did COc1ccc(C(=O)CSc2nnc(-c3ccc(S(=O)(=O)N4CCOCC4)cc3)o2)cc1 do in these assays?
GC-B act: 0.9; GC-A act: 1.6; NR1D1 modulator: 13.6; V-ATPase pHluor: 0.6; PG9 Ab binder: 2.7

What do the screens show for `O=C(NC1CCCCN(Cc2ccc(Cl)cc2)C1=O)c1ccc(-c2ccccc2)cc1` (stereo unspecified)?
GC-B act: -0.1; GC-A act: 0.8; NR1D1 modulator: 0.6

What do the screens show for `COc1ccc(C)cc1NC(=O)c1cnc2n(c1=O)CCS2`?
GC-B act: -1.7; GC-A act: 2.3; NR1D1 modulator: -1.1; V-ATPase pHluor: 3.1; PG9 Ab binder: -5.0

How did O=S(=O)(c1cccc2nsnc12)N1CCNCC1 do in these assays?
GC-B act: 2.3; GC-A act: 3.9; NR1D1 modulator: 24.9*; V-ATPase pHluor: -1.2; PG9 Ab binder: -0.6; NR1D1 mod conf: -5.0

Results for Cc1cc2nc(/C(C#N)=C\c3ccc(-c4ccccc4C(=O)O)o3)[nH]c2cc1C ?
GC-B act: 1.5; GC-A act: -4.5; NR1D1 modulator: 41.8*; V-ATPase pHluor: -0.4; PG9 Ab binder: -13.2; NR1D1 mod conf: 29.9*

What do the screens show for `O=C(CSc1nnc(-c2ccc(S(=O)(=O)N3CCOCC3)cc2)o1)c1ccccc1F`?
GC-B act: -3.9; GC-A act: 1.2; NR1D1 modulator: 20.9*; V-ATPase pHluor: 4.9; PG9 Ab binder: 0.3; NR1D1 mod conf: 10.4

Results for Cc1ccc2cc(CCNC(=O)C(=O)c3c[nH]c4ccccc34)c(=O)[nH]c2c1 ?
GC-B act: -16.4; GC-A act: -12.8; NR1D1 modulator: 39.8*; V-ATPase pHluor: 5.0; PG9 Ab binder: -0.9; NR1D1 mod conf: 19.0*

How did COc1ccc2c(c1)c(=O)c(C(=O)c1ccc(F)cc1)cn2CC(=O)Nc1ccc(F)cc1 do in these assays?
GC-B act: -2.9; GC-A act: -5.2; NR1D1 modulator: 33.0*; V-ATPase pHluor: -2.1; PG9 Ab binder: 7.2; NR1D1 mod conf: 25.9*

How did CN(C)C(CNC(=O)c1cccc(NS(=O)(=O)c2ccc(Br)cc2)c1)c1ccco1 (stereo unspecified) do in these assays?
GC-B act: -2.1; GC-A act: -1.5; NR1D1 modulator: 2.0; V-ATPase pHluor: 0.2; PG9 Ab binder: 0.3

What do the screens show for `CCCCOC(=O)CSc1nc(N)c(C#N)c(-c2ccc(OC)cc2)c1C#N`?
GC-B act: 4.6; GC-A act: -8.2; NR1D1 modulator: 52.6*; V-ATPase pHluor: 5.2; PG9 Ab binder: -1.1; NR1D1 mod conf: 27.8*

How did CN(C)S(=O)(=O)c1ccc(C(=O)Nc2nc(-c3ccccc3)c(C(=O)c3ccccc3)s2)cc1 do in these assays?
GC-B act: 3.2; GC-A act: -2.2; NR1D1 modulator: 18.0; V-ATPase pHluor: -3.0; PG9 Ab binder: 1.1

What do the screens show for `CCOC(=O)c1c(NC(=O)COC(=O)CCOc2ccc(OCC)cc2)sc(C(=O)N(C)C)c1C`?
V-ATPase pHluor: 4.4

How did Cc1cc(C)c2c(N)c(C(=O)Nc3ccccc3Cl)sc2n1 do in these assays?
GC-B act: -6.6; GC-A act: 6.9; NR1D1 modulator: 0.5; V-ATPase pHluor: 4.3; PG9 Ab binder: -1.3
